The nature of assay [1]: LAP4-GFP expression modulators in yeast, confirmation, cell-based, second cherry pick, flow cytometry (AID 2621;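 active = GFP signal as percent of the solvent control above about 150%, meaning raised reporter expression, limit read from the data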;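 also: ratio of well median GFP fluorescence to plate DMSO mean so 100% = DMSO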). Particulars: S. cerevisiae LAP4-GFP strain, 3 h, at 10 µM, stronger effect = higher value. (In general: A flow cytometer gives signals particle by particle.)
Assay [2] can be described thus: modulators of MEP2-GFP levels in yeast, confirmation, S. cerevisiae, flow cytometry GFP, second cherry picks (AID 2622;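 active = GFP signal above 150% of the solvent control wells, that is a rise of more than half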;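 also: median channel GFP fluorescence of all gated yeast cells per well; ratio of median GFP to plate DMSO average so 100% = DMSO level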). Particulars: S. cerevisiae MEP2-GFP strain, 3 h, at 10 µM, stronger effect = higher value.
Assay [3] can be described thus: RPL19A-GFP modulators in TOR pathway yeast, confirmation, cell-based, S. cerevisiae, flow cytometry, second cherry pick (AID 2623;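 active = under 65% GFP response relative to DMSO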;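 also: median GFP channel fluorescence per well over the all cells gate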). Particulars: S. cerevisiae RPL19A-GFP strain, 3 h, at 10 µM, stronger effect = lower value, 100% means same as DMSO wells.
The nature of assay [4]: modulators of CIT2-GFP expression in yeast, confirmation, flow cytometry, second cherry pick, single plex (AID 2624;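 active = GFP response vs DMSO above about 150%, limit read from the data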;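 also: median green fluorescence per well over all gated yeast cells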). Particulars: S. cerevisiae CIT2-GFP strain, 3 h, at 10 µM, stronger effect = higher value, DMSO control wells read 100%.
Assay [5] in a line: AGP1-GFP expression modulators, hit retest, confirmation, cell-based, flow cytometry, S. cerevisiae, cherry pick set 2 (AID 2643).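 Also: median GFP channel fluorescence over all cells without mother daughter split; sample median GFP divided by mean DMSO control so 100% equals DMSO.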 Particulars: S. cerevisiae AGP1-GFP strain, 3 h, at 10 µM, stronger effect = higher value.
Assay [6] can be described thus: compound autofluorescence in yeast s288c, dose response, artefact control for yeast TOR pathway GFP screen, s288c strain (AID 2757;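 active = fluorescence span over the dose series, or activity score, above about 33, limit read from the data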;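 also: thousands of bead-calibrated equivalent soluble fluorophore molecules from median cell fluorescence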). Particulars: S. cerevisiae s288c, 520 nm autofluorescence, flow cytometry, 3 h; at 33 µM; stronger effect = higher value; zero means same as solvent-only cells.
Assay [7] in a line: inhibitors of CD8+ T cell-vesicle binding, pilot screen, LFA-1/ICAM-1 modulator project, MLPCN validation set, flow cytometry (AID 2523;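 active = response below a set limit, under 55% cells CD8-positive and vesicle-bound, and CD8 cells' 90th-percentile brightness under 279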;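 as to vesicle binding response: mean PE anti-B7-1 fluorescence of CD8+ cells relative to row control; 100% = QL9-loaded vesicles with DMSO vehicle in the same plate row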). The note with it: 2C mouse CD8+ T cells, at 7 µM, stronger effect = lower value; double positive events: measured here: CD8+/vesicle+ event percentage.
Assay [8] deals with Integrin beta-1 (Homo sapiens) + Integrin alpha-4 (Homo sapiens) (UniProt P13612+P05556). As to the kind of experiment: inhibition of HUTS-21 binding to VLA-4, pilot screen, VLA-4 allosteric modulator project, U937 cells, HUTS-21 mAb, flow cytometry, validation set (AID 2674;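 active = inhibition above 50%, about 3 SD of the validation set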;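 also: antibody binding induced by the VLA-4 ligand LDV present at three times its Kd; 0% = LDV ligand with antibody and no compound and 100% = antibody without LDV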). The note with it: HUTS-21 LIBS mAb binding, at 6.7 µM, stronger effect = higher value, binding induced by LDV ligand.

For assay [9], the target named is Beta-adrenergic receptor kinase 1 (Homo sapiens) (UniProt P25098). The assay is described as follows: GRK2 binders displacing RNA aptamer, biochemical, validation, human GRK2, bead flow cytometry (AID 488806;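 active = aptamer binding inhibition above 30%, about 3 SD of noise from non-fluorescent compounds; inactive = inhibition at or below 30%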). The note with it: bead-bound GRK2, FAM-aptamer displacement, at 10 µM, stronger effect = higher value.
In assay [10] the target is Beta-2 adrenergic receptor (Homo sapiens) (UniProt P07550). As to the kind of experiment: beta2AR agonists driving receptor internalization, pilot screen, cell-based, FAP fluorogen, flow cytometry, validation set (AID 504459;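 active = percent response above 42, roughly 3 SD of non-fluorescent test compounds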;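 also: agonist-driven loss of surface beta2AR via internalization measured by FAP dye flow cytometry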). The note with it: Am2.2-beta2AR cells, FAP surface receptor flow cytometry; at 10 µM; stronger effect = higher value.
Assay [11] has as its target AP-2 complex subunit beta (Homo sapiens) (UniProt P63010). The assay is described as follows: inhibitors of arrestin peptide binding to AP2, pilot screen, biochemical, validation set, GST-AP2 beads, flow cytometry (AID 504541;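 active = inhibition above 54%, about 3 SD of non-fluorescent compounds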;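 also: AP2 carries R879A mutation and is captured from E. coli lysate; bead-bound FITC arrestin peptide fluorescence measuring arrestin peptide binding to AP2; 0% = DMSO wells and 100% = excess unlabeled arrestin peptide control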). Particulars: FITC arrestin peptide, at 10 µM, stronger effect = higher value, AP2 beta2 appendage fragment, R879A mutant.
Assay [12] in a line: yeast V-ATPase proton transport modulators, S. cerevisiae, pHLuorin, HTS validation (AID 504600; in the data active = response above about 15%;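 also: plate controls were DMSO for no effect and reference compound for full effect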). Particulars: S. cerevisiae pHLuorin cytosolic pH, at 10 µM, stronger effect = higher value.
Assay [13] has as its system anti-desmoglein-3 scFv antibody binding to human DSG3. The assay is described as follows: inhibitors of anti-DSG3 scFv binding to DSG3, pilot screen, biochemical, validation compound set, bead-based, flow cytometry (AID 588368;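 active = binding below the plate cutoff, the plate median minus 3 SD, with a reading above zero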;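 also: signal is the median channel fluorescence of bead-bound GFP antibody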). Particulars: Protein G beads, DSG3-Fc, scFv-GFP binding, at 10 µM, stronger effect = lower value.
Assay [14] is described as follows: inhibitors of fungal efflux pumps CDR1, CDR2, MDR1, pilot screen, validation compound set, multiplex, phenotypic (AID 588506;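 active = efflux inhibition above 0.42, the validation set average plus 4 SD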;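 also: Nile Red retained in cells so higher fluorescence means more efflux inhibition; 0 = negative control wells and 1 = enniatin B 25 µM full block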). The note with it: S. cerevisiae pump-expressing triplex, Nile Red efflux flow cytometry; at 10 µM; stronger effect = higher value; the pumps come from Candida albicans.
Assay [15] concerns the target ATP-binding cassette sub-family B member 6 (Homo sapiens) (UniProt Q9NP58). The assay is described as follows: ABCB6 transporter inhibitors, pilot screen, K562-ABCB6 cells, flow cytometry, validation set (AID 588550;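 active = inhibition above the screen-wide mean plus 3 SD, about 51%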;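 also: 0% = DMSO wells and 100% = benzethonium chloride 70 µM positive control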). The note with it: K562-ABCB6 porphyrin accumulation, 1 h, at 10 µM, stronger effect = higher value.
The nature of assay [16]: promoters of myeloid differentiation in arrested cells, primary screen, cell-based, GFP/MAC1 double positive, flow cytometry, validation set (AID 588685;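 active = differentiation response of at least 50%, scaled between solvent and reference control, from cells with both markers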;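 also: compound exposure lasts four days before antibody staining and flow analysis; 0% = DMSO wells and 100% = 5 µM fulvestrant positive control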). Particulars: ER-HoxA9 marrow cells, stronger effect = higher value, normalized: vehicle 0, fulvestrant 100.
A short description of assay [17]: superoxide lowering in aged yeast cells, pilot screen, validation compound set (AID 2706;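 active = superoxide response below 65% of plate, a cut near 3 SD across the whole screen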;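 also: yeast exposed to compound for one week at 30 degrees C before staining; 100% = mean of all compound wells on the same plate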). Particulars: S. cerevisiae aging, superoxide DHE fluorescence; at 10 µM, stronger effect = lower value.

Each structure is given as a SMILES string. The list shows a part of the results. Calls of active or inactive are those of the source.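 The calls were made as follows, unless noted: active = over 150 percent of DMSO response; inconclusive = yeast strain measured with under 70 events; inactive = the rest.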

Chain of ATP-binding cassette sub-family B member 6 (Homo sapiens) (Q9NP58 whole entry, looked up): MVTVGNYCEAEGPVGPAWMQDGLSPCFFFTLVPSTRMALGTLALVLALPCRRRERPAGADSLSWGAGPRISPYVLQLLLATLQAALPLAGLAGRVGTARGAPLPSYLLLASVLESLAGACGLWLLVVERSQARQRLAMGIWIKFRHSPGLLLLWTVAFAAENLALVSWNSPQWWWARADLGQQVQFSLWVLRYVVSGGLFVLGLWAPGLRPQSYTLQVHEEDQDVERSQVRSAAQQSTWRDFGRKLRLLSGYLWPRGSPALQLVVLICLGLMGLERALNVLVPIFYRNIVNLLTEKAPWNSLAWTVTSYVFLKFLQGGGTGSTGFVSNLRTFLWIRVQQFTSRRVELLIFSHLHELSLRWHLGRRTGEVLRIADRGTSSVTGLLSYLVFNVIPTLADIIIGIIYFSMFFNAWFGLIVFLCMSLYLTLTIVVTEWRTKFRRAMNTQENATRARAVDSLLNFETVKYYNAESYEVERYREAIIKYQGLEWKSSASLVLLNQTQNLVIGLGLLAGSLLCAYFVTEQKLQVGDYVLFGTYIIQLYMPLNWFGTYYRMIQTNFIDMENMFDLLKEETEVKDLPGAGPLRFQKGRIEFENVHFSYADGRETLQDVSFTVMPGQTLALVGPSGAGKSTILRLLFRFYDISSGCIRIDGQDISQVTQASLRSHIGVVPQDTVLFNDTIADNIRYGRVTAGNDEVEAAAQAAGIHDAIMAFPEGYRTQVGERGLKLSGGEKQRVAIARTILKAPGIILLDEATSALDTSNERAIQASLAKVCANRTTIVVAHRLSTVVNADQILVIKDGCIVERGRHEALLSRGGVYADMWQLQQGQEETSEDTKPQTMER
Chain of Beta-adrenergic receptor kinase 1 (Homo sapiens) (P25098 whole entry, looked up): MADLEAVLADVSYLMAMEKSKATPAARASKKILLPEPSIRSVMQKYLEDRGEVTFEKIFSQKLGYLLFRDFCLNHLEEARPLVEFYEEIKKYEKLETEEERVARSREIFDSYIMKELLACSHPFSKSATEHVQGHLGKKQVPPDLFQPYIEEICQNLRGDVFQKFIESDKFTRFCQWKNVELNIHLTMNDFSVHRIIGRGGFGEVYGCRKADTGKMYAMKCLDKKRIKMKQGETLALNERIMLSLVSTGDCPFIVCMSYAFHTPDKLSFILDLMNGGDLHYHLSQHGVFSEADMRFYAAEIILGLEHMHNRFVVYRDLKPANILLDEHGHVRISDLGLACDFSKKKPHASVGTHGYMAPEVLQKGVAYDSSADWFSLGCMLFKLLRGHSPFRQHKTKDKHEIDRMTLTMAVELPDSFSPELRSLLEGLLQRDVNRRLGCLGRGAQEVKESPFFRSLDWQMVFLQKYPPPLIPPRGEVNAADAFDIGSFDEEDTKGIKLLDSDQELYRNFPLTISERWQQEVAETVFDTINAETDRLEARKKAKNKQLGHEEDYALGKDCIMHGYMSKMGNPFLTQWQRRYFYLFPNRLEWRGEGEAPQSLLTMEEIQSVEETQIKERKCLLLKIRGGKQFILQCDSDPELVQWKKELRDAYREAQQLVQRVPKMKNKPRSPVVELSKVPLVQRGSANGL
Chain of Integrin beta-1 (Homo sapiens) + Integrin alpha-4 (Homo sapiens) (P05556 whole entry, looked up): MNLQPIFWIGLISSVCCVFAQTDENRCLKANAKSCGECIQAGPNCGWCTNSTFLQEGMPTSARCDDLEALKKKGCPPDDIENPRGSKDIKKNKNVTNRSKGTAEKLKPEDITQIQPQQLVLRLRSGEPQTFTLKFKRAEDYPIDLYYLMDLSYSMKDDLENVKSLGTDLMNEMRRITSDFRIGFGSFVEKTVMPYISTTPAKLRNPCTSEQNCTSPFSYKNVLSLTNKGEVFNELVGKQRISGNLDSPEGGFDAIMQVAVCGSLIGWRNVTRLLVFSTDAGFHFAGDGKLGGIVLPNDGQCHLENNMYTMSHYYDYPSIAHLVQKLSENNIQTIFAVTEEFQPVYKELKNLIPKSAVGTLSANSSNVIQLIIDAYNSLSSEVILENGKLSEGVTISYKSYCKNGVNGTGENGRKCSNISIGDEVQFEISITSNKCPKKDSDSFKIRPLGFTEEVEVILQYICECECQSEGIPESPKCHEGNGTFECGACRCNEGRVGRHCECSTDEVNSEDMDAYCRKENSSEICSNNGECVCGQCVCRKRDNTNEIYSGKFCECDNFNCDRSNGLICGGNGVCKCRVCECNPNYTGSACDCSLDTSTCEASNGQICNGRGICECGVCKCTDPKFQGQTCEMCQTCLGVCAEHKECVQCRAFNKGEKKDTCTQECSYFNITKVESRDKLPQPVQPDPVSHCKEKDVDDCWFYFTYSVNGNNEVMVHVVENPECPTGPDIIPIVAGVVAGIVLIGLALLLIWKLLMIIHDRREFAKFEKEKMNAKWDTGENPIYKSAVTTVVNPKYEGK
Chain of Integrin beta-1 (Homo sapiens) + Integrin alpha-4 (Homo sapiens) (P13612 whole entry, looked up): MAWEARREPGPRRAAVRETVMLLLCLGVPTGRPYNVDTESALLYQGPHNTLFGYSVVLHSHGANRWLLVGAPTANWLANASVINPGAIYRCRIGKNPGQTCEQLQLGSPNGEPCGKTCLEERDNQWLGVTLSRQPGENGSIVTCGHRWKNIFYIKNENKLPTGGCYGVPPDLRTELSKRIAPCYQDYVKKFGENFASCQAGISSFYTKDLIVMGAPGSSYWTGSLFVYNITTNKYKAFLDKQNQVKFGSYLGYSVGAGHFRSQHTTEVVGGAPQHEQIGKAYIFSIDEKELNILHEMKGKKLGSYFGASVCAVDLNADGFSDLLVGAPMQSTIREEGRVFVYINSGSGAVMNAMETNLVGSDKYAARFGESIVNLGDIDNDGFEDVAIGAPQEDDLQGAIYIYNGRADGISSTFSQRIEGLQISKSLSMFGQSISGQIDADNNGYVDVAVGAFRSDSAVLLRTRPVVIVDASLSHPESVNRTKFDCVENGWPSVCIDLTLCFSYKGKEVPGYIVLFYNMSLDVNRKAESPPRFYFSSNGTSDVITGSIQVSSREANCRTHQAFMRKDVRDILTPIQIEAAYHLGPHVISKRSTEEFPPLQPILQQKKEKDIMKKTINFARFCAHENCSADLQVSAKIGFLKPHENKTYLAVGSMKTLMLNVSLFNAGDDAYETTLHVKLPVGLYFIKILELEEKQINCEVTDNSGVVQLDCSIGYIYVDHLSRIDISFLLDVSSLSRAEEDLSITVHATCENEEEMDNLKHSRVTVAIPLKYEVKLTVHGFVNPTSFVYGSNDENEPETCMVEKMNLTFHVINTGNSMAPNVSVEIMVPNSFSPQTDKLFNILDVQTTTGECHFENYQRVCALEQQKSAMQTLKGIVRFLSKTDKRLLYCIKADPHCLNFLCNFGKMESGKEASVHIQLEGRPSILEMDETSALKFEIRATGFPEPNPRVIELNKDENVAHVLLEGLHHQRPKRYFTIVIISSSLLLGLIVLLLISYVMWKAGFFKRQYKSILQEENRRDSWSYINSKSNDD
Chain of Beta-2 adrenergic receptor (Homo sapiens) (P07550 whole entry, looked up): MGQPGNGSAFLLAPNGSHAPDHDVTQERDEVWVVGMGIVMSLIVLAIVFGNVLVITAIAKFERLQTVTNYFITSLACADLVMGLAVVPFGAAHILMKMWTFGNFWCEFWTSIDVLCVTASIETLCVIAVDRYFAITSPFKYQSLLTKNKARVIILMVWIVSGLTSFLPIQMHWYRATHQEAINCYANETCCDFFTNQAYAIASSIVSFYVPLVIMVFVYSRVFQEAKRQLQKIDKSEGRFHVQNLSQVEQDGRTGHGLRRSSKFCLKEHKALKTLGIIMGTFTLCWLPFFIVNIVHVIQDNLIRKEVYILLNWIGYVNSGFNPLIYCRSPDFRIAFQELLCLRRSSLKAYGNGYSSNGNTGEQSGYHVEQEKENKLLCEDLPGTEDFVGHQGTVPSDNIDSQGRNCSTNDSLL
Chain of AP-2 complex subunit beta (Homo sapiens) (P63010 whole entry, looked up, the tested form may be a part, one chain of several): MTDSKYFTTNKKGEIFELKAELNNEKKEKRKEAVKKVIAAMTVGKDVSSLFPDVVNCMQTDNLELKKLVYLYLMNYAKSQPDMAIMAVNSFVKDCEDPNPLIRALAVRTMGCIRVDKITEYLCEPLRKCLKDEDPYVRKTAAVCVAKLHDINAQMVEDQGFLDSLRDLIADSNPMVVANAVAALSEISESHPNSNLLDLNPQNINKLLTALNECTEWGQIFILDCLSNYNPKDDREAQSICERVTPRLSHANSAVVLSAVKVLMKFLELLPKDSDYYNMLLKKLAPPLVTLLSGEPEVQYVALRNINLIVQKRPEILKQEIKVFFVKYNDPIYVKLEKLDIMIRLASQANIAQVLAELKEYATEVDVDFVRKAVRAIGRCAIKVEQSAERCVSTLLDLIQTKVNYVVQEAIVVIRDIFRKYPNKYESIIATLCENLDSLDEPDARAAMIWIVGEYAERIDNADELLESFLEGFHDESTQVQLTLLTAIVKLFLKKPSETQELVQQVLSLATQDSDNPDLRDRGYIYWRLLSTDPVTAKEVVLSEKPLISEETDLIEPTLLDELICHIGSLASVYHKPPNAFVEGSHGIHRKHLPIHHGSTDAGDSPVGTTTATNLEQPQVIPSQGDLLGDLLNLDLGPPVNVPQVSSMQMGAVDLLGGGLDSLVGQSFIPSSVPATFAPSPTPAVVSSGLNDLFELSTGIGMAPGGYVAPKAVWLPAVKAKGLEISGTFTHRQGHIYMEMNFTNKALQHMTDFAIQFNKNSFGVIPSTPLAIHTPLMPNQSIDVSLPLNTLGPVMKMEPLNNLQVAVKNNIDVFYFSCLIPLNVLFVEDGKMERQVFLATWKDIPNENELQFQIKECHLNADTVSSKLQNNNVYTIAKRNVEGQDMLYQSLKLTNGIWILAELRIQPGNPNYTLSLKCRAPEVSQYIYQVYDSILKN

As for `COc1ccc2nc(N3CCN(C(=O)c4ccc([N+](=O)[O-])o4)CC3)sc2c1`, the GFP response vs DMSO in assay [1] was 252% (active); in [2], 255% (active); in assay [3], 87% (inactive); in assay [4], 243% (active). Also, the percent response vs DMSO in [5] is 87.3% (inactive).
For `COc1cccc(/C=N/Nc2ncc(C(F)(F)F)cc2Cl)c1O`, the GFP response vs DMSO in [1] is 200% (active); in assay [2], 143% (inactive); in [3], 102% (inactive); in [4] it was 132% (inactive). In addition, in [5], the percent response vs DMSO was 86.2% (inactive). Further, the fluorescence change (kMESF span) in [6] was 1.52 (inactive).
Consider `CC1=C/C(=N\OS(=O)(=O)c2ccccc2)C=CC1=O`, for which the GFP response vs DMSO in [1] was 126% (inactive); in assay [2], 145% (inactive); in assay [3] it was 103% (inactive); in assay [4], 109% (inactive). Moreover, the percent response vs DMSO in assay [5] is 101% (inactive).
As to `COc1ccc(-c2nc(CS(=O)(=O)CC(=O)NCc3cccc(Br)c3)c(C)o2)cc1`, the GFP response vs DMSO in [1] is 109% (inactive); in assay [2], 119% (inactive); in [3], 101% (inactive); in assay [4], 113% (inactive). Moreover, the percent response vs DMSO in assay [5] was 99.3% (inactive).
Take `CCC(=C/c1sc2ccc3ccccc3c2[n+]1C)/C=C1\Sc2ccc3ccccc3c2N1C`: the GFP response vs DMSO in assay [1] is 2930% (active); in assay [2], 285% (active); in assay [3] it was 451% (inactive); in [4], 303% (active). Besides, in assay [5], the percent response vs DMSO is 98.8% (inactive).
Regarding `COc1ccc(C2(C)ON(c3ccccc3C(F)(F)F)C2=O)cc1` (stereo unspecified), the GFP response vs DMSO in assay [1] was 113% (inactive); in [2] it was 103% (inactive); in assay [3] it was 100% (inactive); in assay [4] it was 100% (inactive). The percent response vs DMSO in assay [5] was 101% (inactive). The fluorescence change (kMESF span) in assay [6] was 0.5 (inactive).
For orientation: inhibition means the change of the read-out against control, counted positive when it falls. As to `O=C(NCCN1CCCCC1)c1c(O)c2ccccc2[nH]c1=O`, the double positive events in assay [7] is 61.8%. In [7], the vesicle binding response is 38% (inactive). Further, the inhibition in assay [8] is -6.68% (inactive); in assay [11], 5.65% (inactive); in [15] it was -4% (inactive). The aptamer binding inhibition in assay [9] was -4% (inactive). Besides, the response in [10] was 0.73% (inactive); in assay [12], 3.25% (inactive). In addition, the binding (% of control) in assay [13] is 109% (inactive). In assay [14], the efflux inhibition (fraction of control) is 0.49 (active). The differentiation response in assay [16] was 21.8% (inactive).
In the case of `O=C(NC(=S)NC1CCS(=O)(=O)C1)c1cccc([N+](=O)[O-])c1` (stereo unspecified), the GFP response vs DMSO is 101% (inactive) in assay [1], 105% (inactive) in [2], 101% (inactive) in assay [3] and 105% (inactive) in assay [4]. Also, the percent response vs DMSO in assay [5] is 106% (inactive).
For the compound `CN1CCc2cccc3c2[C@H]1Cc1ccc(O)c(O)c1-3`, in [7], the double positive events was 61%. Further, the vesicle binding response in assay [7] is 187% (inactive). Besides, the inhibition in [8] was -17.1% (inactive); in assay [11] it was 3.9% (inactive); in assay [15] it was -1% (inactive). For the same compound, the aptamer binding inhibition in assay [9] was 4% (inactive). Besides, the response is 6.81% (inactive) in assay [10] and 2.95% (inactive) in [12]. Also, in assay [13], the binding (% of control) was 94.3% (inactive). For the same compound, the efflux inhibition (fraction of control) in assay [14] is 0.08 (inactive). For the same compound, the differentiation response in assay [16] is 20.8% (inactive).
In the case of `C#CCOCCOCCOCCNc1nc(N2CCN(C(=O)CCCCCCCCCCNC(=O)[C@H](CCCCN)n3cc(C)nn3)CC2)nc(N2CCN(C(=O)CCCCCCCCCCNC(=O)[C@H](CO)n3cc(CCCSC)nn3)CC2)n1`, the GFP response vs DMSO is 109% (inactive) in [1], 119% (inactive) in [2], 97.6% (inactive) in assay [3] and 110% (inactive) in assay [4]. Further, the percent response vs DMSO in assay [5] is 104% (inactive).
For `CN(Cc1ccccc1)C(=O)C(=O)c1cn(CC(=O)N2CCCC2)c2ccccc12`, the GFP response vs DMSO is 103% (inactive) in assay [1], 96.1% (inactive) in assay [2], 95% (inactive) in [3] and 103% (inactive) in [4]. Further, the percent response vs DMSO in assay [5] was 98.3% (inactive).
`Cc1[nH]c2ccccc2c1C(=O)CN1CCCC1` gave a double positive events in assay [7] of 61.6%. The vesicle binding response in [7] is 26% (inactive). Moreover, the inhibition in [8] is -4.6% (inactive); in [11], 4.83% (inactive); in assay [15] it was 48% (inactive). Besides, the aptamer binding inhibition in assay [9] is -4% (inactive). The response is 7.28% (inactive) in [10] and -0.48% (inactive) in assay [12]. Also, the binding (% of control) in [13] is 110% (inactive). Further, the efflux inhibition (fraction of control) in [14] is 0.24 (inactive). In addition, the differentiation response in assay [16] was 28.6% (inactive).
In assay [7], `C(=C\c1ccccc1)/CN1CCN(C(c2ccccc2)c2ccccc2)CC1` returned a double positive events of 66.7%. Further, the inhibition was -1.3% (inactive) in assay [8], 0.96% (inactive) in assay [11] and 16% (inactive) in assay [15]. In [17], the superoxide response (% of plate) is 86.5% (inactive). Besides, in assay [9], the aptamer binding inhibition was 0% (inactive). For the same compound, the results for the response in assay [10] and in assay [12] were 11.4% (inactive) and 0.39% (inactive), respectively. Moreover, the binding (% of control) in [13] was 120% (inactive). In assay [14], the efflux inhibition (fraction of control) was -0.24 (inactive). In addition, in [16], the differentiation response was 1.64% (inactive).
`CCn1c(SCCC(C)C)nnc1-c1c[nH]c2ccccc12`: the GFP response vs DMSO in [1] is 95.2% (inactive); in assay [2], 96.1% (inactive); in assay [3], 96.3% (inactive); in [4], 100% (inactive). Further, the percent response vs DMSO in assay [5] was 96.7% (inactive).
`CCc1nnc(SCc2cccc(F)c2)nc1CC`: the GFP response vs DMSO in [1] is 104% (inactive); in [2] it was 96.1% (inactive); in assay [3] it was 95.5% (inactive); in [4], 89% (inactive). Further, the percent response vs DMSO in [5] was 97.8% (inactive).

These data come from PubChem BioAssay.
